Counter-ions that a name gives are not always drawn. ± gives the standard deviation.

Experiment [1] relates to Jurkat. As to the kind of experiment: mean cell size (FSC-A) relative to DMSO control (fraction of control); higher = larger cells. The following applies: 48 h. The essentials: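 Jurkat cells seeded at 600 cells/µl were incubated 1 h, then exposed for 48h to the Enzo Screen-Well FDA Approved Drug Library v2.0 at 25µM in 0.9% (v/v) final DMSO. Drugs that cut counts below 20% of controls were diluted 10-fold and retested, down to 25nM. Cell count and mean cell size (forward scatter area) were read on an Accuri C6 flow cytometer, relative to solvent-only controls. Plates held 6-12 controls; values are means of 3 biological replicates.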

Experiment [2] deals with Jurkat. As to the kind of experiment: cell count relative to DMSO control (fraction of control); higher = more cells (less growth inhibition). As to conditions: 48 h.

Compound `CCOC(=O)O[C@]1(C(=O)OCCl)CC[C@H]2[C@@H]3CCC4=CC(=O)C=C[C@]4(C)[C@H]3[C@@H](O)C[C@@]21C` [Loteprednol Etabonate] (concentration: 25 µM) yielded a mean cell size with Jurkat [1] of 0.892 ± 0.027. The compound further gave a cell count in the experiment with Jurkat [2] of 1.08 ± 0.067.
For the compound `C[C@](N)(Cc1ccc(O)c(O)c1)C(=O)O` [Methyldopa Sesquihydrate (L-Α-Methyl-Dopa Sesquihyrate)] (concentration: 25 µM), in the experiment on Jurkat [1], the mean cell size is 0.958 ± 0.027. The compound also had a cell count in the experiment on Jurkat [2] of 0.834 ± 0.052.
The like results for `NC(=O)Cc1cccc(C(=O)c2ccccc2)c1N` [Nepafenac] (concentration: 25 µM) were, in that order, 0.934 ± 0.019 and 0.727 ± 0.025.
The like results for `CO[C@@]1(NC(=O)Cc2cccs2)C(=O)N2C(C(=O)O)=C(COC(N)=O)CS[C@@H]21` [Cefoxitin·Na] (concentration: 25 µM) were, in that order, 0.939 ± 0.031 and 0.89 ± 0.037.
The compound `COc1cc2c(cc1OC)C(=O)C(CC1CCN(Cc3ccccc3)CC1)C2` (stereo unspecified) [Donepezil·HCl] (concentration: 25 µM) returned a mean cell size in the experiment with Jurkat [1] of 1.032 ± 0.0096. The compound further registered a cell count in the experiment with Jurkat [2] of 0.487 ± 0.13.
The like results for `OC(Cn1cncn1)(Cn1cncn1)c1ccc(F)cc1F` [Fluconazole] (concentration: 25 µM) were, in that order, 0.969 ± 0.054 and 0.325 ± 0.14.
As to `C[C@@H]1NC(=O)[C@@H](N)CNC(=O)[C@H](C2CCNC(=N)N2)NC(=O)/C(=C/NC(N)=O)NC(=O)[C@H](CNC(=O)CC(N)CCCN)NC1=O.N=C1NCC[C@H]([C@@H]2NC(=O)/C(=C/NC(N)=O)NC(=O)[C@H](CNC(=O)C[C@@H](N)CCCN)NC(=O)[C@H](CO)NC(=O)[C@@H](N)CNC2=O)N1` [Capreomycin Sulfate] (concentration: 25 µM), the mean cell size in the experiment on Jurkat [1] amounted to 0.97 ± 0.044. In addition, the cell count in the experiment with Jurkat [2] came to 0.544 ± 0.14.
The like results for `COc1cc2nc(N3CCN(C(=O)C4COc5ccccc5O4)CC3)nc(N)c2cc1OC` (stereo unspecified) [Doxazosin Mesylate] (concentration: 2.5 µM) were, in that order, 1.01 ± 0.011 and 0.79 ± 0.13.
Compound `CCC1=C(C)CN(C(=O)NCCc2ccc(S(=O)(=O)NC(=O)N[C@H]3CC[C@H](C)CC3)cc2)C1=O` [Glimepiride] (concentration: 25 µM) had a mean cell size with Jurkat [1] of 0.94 ± 0.02. The compound further came in with a cell count in the experiment on Jurkat [2] of 0.859 ± 0.076.
In the same order, the values of `CC(=O)Oc1cc2c(s1)CCN(C(C(=O)C1CC1)c1ccccc1F)C2` (stereo unspecified) [Prasugrel] (concentration: 25 µM) are 1.06 ± 0.023 and 0.831 ± 0.14.
The like results for `CC(=O)/N=c1/sc(S(N)(=O)=O)nn1C` [Methazolamide] (concentration: 25 µM) were, in that order, 1.02 ± 0.035 and 0.925 ± 0.091.
In the case of `Cc1ccc(C(=O)c2ccc(CC(=O)O)n2C)cc1` [Tolmetin·Na] (concentration: 25 µM), the mean cell size in the experiment on Jurkat [1] amounted to 0.964 ± 0.035. This compound also gave a cell count with Jurkat [2] of 0.912 ± 0.11.
In the case of `NC[C@@H]1O[C@H](O[C@H]2[C@@H](O)[C@H](O[C@@H]3[C@@H](O)[C@H](N)C[C@H](N)[C@H]3O[C@H]3O[C@H](CO)[C@@H](O)[C@H](O)[C@H]3N)O[C@@H]2CO)[C@H](N)[C@@H](O)[C@@H]1O` [Paromomycin Sulfate] (concentration: 25 µM), in the experiment with Jurkat [1], the mean cell size was found to be 0.949 ± 0.012. The compound also returned a cell count in the experiment on Jurkat [2] of 0.773 ± 0.041.
In the same order, the values of `O=C(CCCN1CC=C(n2c(=O)[nH]c3ccccc32)CC1)c1ccc(F)cc1` [Droperidol] (concentration: 25 µM) are 0.962 ± 0.032 and 0.812 ± 0.095.
The like results for `CN(N=O)C(=O)N[C@@H]1[C@@H](O)[C@H](O)[C@@H](CO)O[C@@H]1O` [Streptozocin] (concentration: 25 µM) were, in that order, 0.939 ± 0.014 and 0.897 ± 0.034.
The like results for `CN1CC2c3ccccc3Oc3ccc(Cl)cc3C2C1` (stereo unspecified) [Asenapine Maleate] (concentration: 25 µM) were, in that order, 0.938 ± 0.019 and 0.935 ± 0.16.
In the case of `CCCCCCCCCCCCCCCC(=O)O[C@@H]1[C@@H](O)[C@@H](O)[C@@H]([C@H](NC(=O)[C@@H]2C[C@@H](CCC)CN2C)[C@H](C)Cl)O[C@@H]1SC` [Clindamycin Palmitate·HCl] (concentration: 25 µM), the mean cell size in the experiment on Jurkat [1] amounted to 1 ± 0.044. In the experiment with Jurkat [2], this compound gave a cell count of 0.725 ± 0.025.
`NC1=NCC2c3ccccc3Cc3ccccc3N12` (stereo unspecified) [Epinastine·HCl] (concentration: 25 µM) showed a mean cell size with Jurkat [1] of 0.951 ± 0.014. In the experiment with Jurkat [2], the cell count came to 1.06 ± 0.077.
In the case of `CC(C(=O)O)c1cccc(Oc2ccccc2)c1` (stereo unspecified) [Fenoprofen Calcium] (concentration: 25 µM), the mean cell size in the experiment with Jurkat [1] is 0.901 ± 0.05. In the experiment with Jurkat [2], this compound yielded a cell count of 0.314 ± 0.15.
Compound `NCC[C@H](O)C(=O)N[C@@H]1C[C@H](N)[C@@H](O[C@H]2O[C@H](CN)[C@@H](O)[C@H](O)[C@H]2O)[C@H](O)[C@H]1O[C@H]1O[C@H](CO)[C@@H](O)[C@H](N)[C@H]1O` [Amikacin Disulfate] (concentration: 25 µM) had a mean cell size in the experiment with Jurkat [1] of 0.994 ± 0.028. The compound further returned a cell count in the experiment with Jurkat [2] of 0.921 ± 0.014.
In the same order, the values of `Nc1ccc(C(=O)O)c(O)c1` [4-Aminosalicylic Acid] (concentration: 25 µM) are 0.914 ± 0.016 and 0.844 ± 0.14.
In the same order, the values of `CC(=O)N[C@H]1[C@H]([C@H](O)[C@H](O)CO)OC(C(=O)O)=C[C@@H]1NC(=N)N` [Zanamivir] (concentration: 25 µM) are 0.993 ± 0.052 and 0.647 ± 0.18.
The like results for `CN(C/C=C/C#CC(C)(C)C)Cc1cccc2ccccc12` [Terbinafine·HCl] (concentration: 25 µM) were, in that order, 0.947 ± 0.018 and 0.947 ± 0.08.

The values are drawn from the supplement of paper PMC4709259.
